The text below walks through data of PubChem BioAssay (NCI).

Where “and” joins values, the source holds several entries; their conditions need not be identical. Identical values can stand only once. Compounds without any hit were thinned out: in the full panel of roughly 83,000, 20% have a hit.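 Growth was measured after 48 h exposure to one concentration of compound in 96-well plates. Values under 10 count as active.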 Calls of active or inactive are those of the source.

Some test systems named below: SK-MEL-2 melanoma; EKVX NSCLC; SN12C renal; UO-31 renal; TK-10 renal; ACHN renal; CAKI-1 renal; A498 renal; CCRF-CEM leukemia; MOLT-4 leukemia.
Assay in all cases: NCI-60 one-dose screen, 48 h (100 = growth as untreated, 0 = no growth, -100 = all killed)
What all share (conditions): 10 µM unless noted

As to `CC1(CO)CCCC1NCCNC1CCCC1(C)CO` (stereo not given), the growth in the assay on SK-MEL-2 melanoma is 89.9% (inactive) and 110% (inactive); with EKVX NSCLC, 101% (inactive); with SN12C renal it was 98% (inactive) and 103% (inactive); with UO-31 renal, 105% (inactive) and 86% (inactive); in the assay on TK-10 renal it was 108% (inactive); in the assay with ACHN renal it was 105% (inactive) and 100% (inactive). The growth with CAKI-1 renal is 99.5% (inactive) and 92.3% (inactive); in the assay on A498 renal, 102% (inactive) and 111% (inactive); in the assay with CCRF-CEM leukemia, 99.6% (inactive); in the assay on MOLT-4 leukemia it was 115% (inactive) and 104% (inactive).

With `Nc1nc(N)c2cc(S(=O)(=O)c3ccccc3)ccc2n1`, the growth was 80.2% (inactive) and 126% (inactive) in the assay with SK-MEL-2 melanoma; 47.4% (inactive) and 51.2% (inactive) in the assay with EKVX NSCLC; 29.2% (inactive) and 41.4% (inactive) in the assay with SN12C renal; 35.3% (inactive) and 61.5% (inactive) in the assay on UO-31 renal; 59.6% (inactive) and 63.8% (inactive) with TK-10 renal; 24% (inactive) and 29.6% (inactive) in the assay on ACHN renal. For the same compound, the growth with CAKI-1 renal was 21.3% (inactive) and 22.4% (inactive); with A498 renal it was 57.2% (inactive) and 94.4% (inactive); in the assay on CCRF-CEM leukemia it was 37.9% (inactive) and 29.7% (inactive); in the assay on MOLT-4 leukemia it was 32.8% (inactive) and 49.8% (inactive).

As to `Cc1c(Cl)c(C)c(Cc2c(C)c(Cl)c(C)c(Cl)c2O)c(O)c1Cl`, the growth was 1.72% (active) in the assay on SK-MEL-2 melanoma; 3.88% (active) with EKVX NSCLC; 8.8% (active) in the assay on SN12C renal; 7.71% (active) in the assay on UO-31 renal; 25.1% (inactive) in the assay on TK-10 renal; 3.3% (active) in the assay on ACHN renal. Further, the growth with CAKI-1 renal was 4.14% (active); with A498 renal it was -21.6% (active); in the assay with CCRF-CEM leukemia it was 26.5% (inactive); with MOLT-4 leukemia, 16.5% (inactive).

With `O=C1c2cccnc2-c2ncccc21`, the growth in the assay on SK-MEL-2 melanoma is 122% [100 µM] (inactive); with EKVX NSCLC, 99.6% [100 µM] (inactive); with SN12C renal, 108% [100 µM] (inactive); with UO-31 renal, 97.1% [100 µM] (inactive); with TK-10 renal, 97.1% [100 µM] (inactive); with ACHN renal, 112% [100 µM] (inactive). Besides, the growth in the assay with CAKI-1 renal is 103% [100 µM] (inactive); in the assay on A498 renal, 103% [100 µM] (inactive); in the assay with CCRF-CEM leukemia it was 106% [100 µM] (inactive); in the assay with MOLT-4 leukemia, 117% [100 µM] (inactive).

On to `CC(=O)c1cc2ccccc2o1`, for which the growth was 97.9% (inactive) in the assay with SK-MEL-2 melanoma; 106% (inactive) with EKVX NSCLC; 101% (inactive) in the assay with SN12C renal; 99.6% (inactive) in the assay on UO-31 renal; 93.6% (inactive) in the assay with TK-10 renal; 101% (inactive) with ACHN renal. Also, the growth in the assay on CAKI-1 renal is 99.6% (inactive); in the assay on A498 renal, 104% (inactive); in the assay with CCRF-CEM leukemia, 106% (inactive); in the assay on MOLT-4 leukemia it was 99.7% (inactive).

With `COc1cc([C@@H]2c3cc4c(cc3[C@H](O)[C@H]3COC(=O)[C@@H]23)OCO4)cc(OC)c1OC`, the growth in the assay with SK-MEL-2 melanoma is -23.7% (active); with EKVX NSCLC it was 28.6% (inactive) and 35.4% (inactive); in the assay with SN12C renal it was 20.6% (inactive) and 33% (inactive); in the assay with UO-31 renal, 23.3% (inactive) and 36.9% (inactive); in the assay on TK-10 renal, 21.1% (inactive) and 69.2% (inactive); in the assay with ACHN renal it was 25.2% (inactive) and 31.8% (inactive). Further, the growth with CAKI-1 renal was 22.9% (inactive) and 8.72% (active); in the assay with A498 renal, -5.77% (active) and -29.6% (active); with CCRF-CEM leukemia, 17.4% (inactive) and 0.767% (active); in the assay on MOLT-4 leukemia it was 13.5% (inactive) and 4.58% (active).

With `Nc1c(S(=O)(=O)O)cc(Br)c2c1C(=O)c1ccccc1C2=O`, the growth with SK-MEL-2 melanoma was 91.8% (inactive); with EKVX NSCLC, 101% (inactive); with SN12C renal it was 107% (inactive) and 112% (inactive); with UO-31 renal, 77.4% (inactive) and 67.5% (inactive); in the assay with TK-10 renal, 102% (inactive) and 110% (inactive); in the assay with ACHN renal it was 108% (inactive) and 107% (inactive). Besides, the growth with CAKI-1 renal was 101% (inactive) and 95% (inactive); in the assay on A498 renal it was 114% (inactive) and 96.6% (inactive); in the assay with CCRF-CEM leukemia, 98.3% (inactive); in the assay with MOLT-4 leukemia, 99.7% (inactive) and 91.1% (inactive).

`C/C(=C\c1ccccc1)C(O)C(=O)c1nc2ccc([N+](=O)[O-])cc2[nH]c1=O` (stereo not given): the growth is 93.6% (inactive) in the assay with SK-MEL-2 melanoma; 92.6% (inactive) in the assay on EKVX NSCLC; 90% (inactive) in the assay on SN12C renal; 74.4% (inactive) with UO-31 renal; 109% (inactive) in the assay with TK-10 renal; 81% (inactive) in the assay on ACHN renal. Besides, the growth is 96% (inactive) in the assay with CAKI-1 renal, 110% (inactive) with A498 renal, 74.8% (inactive) in the assay with CCRF-CEM leukemia and 91% (inactive) in the assay with MOLT-4 leukemia.

For `CC(CN(C)C)CN1c2ccccc2Sc2ccccc21` (stereo not given), the growth in the assay with SK-MEL-2 melanoma is 91.3% (inactive) and 103% (inactive); with EKVX NSCLC it was 83% (inactive) and 104% (inactive) and 73.8% (inactive); in the assay on SN12C renal, 65% (inactive) and 85.2% (inactive) and 80.5% (inactive); in the assay on UO-31 renal it was 51.7% (inactive) and 77.9% (inactive) and 71.7% (inactive); in the assay on TK-10 renal, 82.6% (inactive) and 76.6% (inactive) and 81.6% (inactive); with ACHN renal, 76.1% (inactive) and 92.2% (inactive) and 85.9% (inactive). Further, the growth was 62.3% (inactive) and 69.6% (inactive) in the assay with CAKI-1 renal; 108% (inactive) and 95% (inactive) and 82.6% (inactive) with A498 renal; 82.1% (inactive) and 85.3% (inactive) and 77.6% (inactive) with CCRF-CEM leukemia; 75.7% (inactive) and 100% (inactive) and 76.7% (inactive) with MOLT-4 leukemia.

Regarding `O=C1c2ccccc2C(c2ccccc2)C1c1ccccc1` (stereo not given), the growth in the assay with SK-MEL-2 melanoma was 91.1% (inactive); in the assay on EKVX NSCLC, 80.2% (inactive); in the assay with SN12C renal, 93.5% (inactive); with UO-31 renal it was 79.4% (inactive); in the assay on TK-10 renal it was 124% (inactive); in the assay with ACHN renal, 98% (inactive). The growth in the assay with CAKI-1 renal was 72.3% (inactive); in the assay on A498 renal, 102% (inactive); with CCRF-CEM leukemia it was 72.2% (inactive); with MOLT-4 leukemia, 87.8% (inactive).
